# Screens as filed in PubChem BioAssay.
# A selection: hits, their analogues and other compounds. The true share with any hit is near 5.3%.
# Coupling enz = counter-screen for Giardia aldolase inhibitors: coupling enzyme system; coupling enzyme system counterscreen, AmpLite Red fluorescence; activity change, negative = inhibition, % at 58.2 µM, hits read low; hit rate 0.67% among 290,000; AID 2472; in the data active = activity change below about -30%; also: % is scaled to controls: 0 for no effect and ±100 for the full control effect
#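 Final compound at 57.5 uM, incubated 10 min at RT with coupling enzyme reagent (glyceraldehyde-3-phosphate), then 20 min with substrate and AmpLite Red detection. Fluorescence read at 525/598 nm; tests interference with the coupling assay, not aldolase inhibition.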
# Tau fluor counter = counter-screen for tau fibril formation inhibitors. tau K18 P301L Alexa594 fluorescence, heparin fibrillization. Potency, µM (series often up to 57.7 µM), for the others: at the top dose activity change, negative = decrease. hit rate 0.93% among 280,000. AID 1463; also: potency is read from the fitted curve at half-maximal effect; % is scaled to controls: 0 for no effect and ±100 for the full control effect; nearly all actives have a fitted effect of over 55% in size
#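 Human K18 P301L tau (15 uM unlabeled plus 0.24 uM Alexa 594-labeled, final) in 100 mM sodium acetate pH 7 was mixed with compound and 20 uM heparin and incubated 6 hr at 37 C.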
# Tau fibril ThT = blocks human tau fibril formation measured by thioflavin T; P10636; recombinant tau K18 P301L, heparin-induced fibrillization, ThT fluorescence; Potency, µM (titrated, usually from 57.4 µM), for inactives: at the top dose activity, negative = inhibition, most hits filed as inhibitors; hit rate 2.1% among 270,000; AID 1460; also: potency is read from the fitted curve at half-maximal effect; % is scaled to controls: 0 for no effect and ±100 for the full control effect; nearly all actives have a fitted effect of over 55% in size
# Target sequence (P10636 561-689 P618L limits assumed): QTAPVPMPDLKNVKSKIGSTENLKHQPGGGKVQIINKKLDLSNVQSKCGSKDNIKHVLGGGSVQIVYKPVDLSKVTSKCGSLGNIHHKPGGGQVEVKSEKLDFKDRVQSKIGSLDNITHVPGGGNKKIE
#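 Using a mix of unlabeled (15 uM) and Alexa 594-labeled (0.24 uM) tau K18 P301L, heparin-triggered fibrillization over 6 hr at 37 C was scored by ThT fluorescence.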
# JMJD2E inh = JMJD2E (human) inhibition; hit rate 1.6% among 230,000; JMJD2E catalytic domain, FDH-coupled NADH fluorescence (FDH is formaldehyde dehydrogenase); Potency, µM (highest dose often 57.1 µM), for the others: at the highest dose activity change, negative = inhibition, actives largely listed as inhibitors; active = well fitted inhibition curve with a large enough effect, not every such curve was filed as active; inconclusive = small, poorly fitted or top-dose-only effect, or another doubt; inactive = no such curve, though single readings can be large or run the other way;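 also: potency is read from the fitted curve at half-maximal effect; 0% = wells with enzyme and -100% = buffer wells without enzyme; nearly all actives have a fitted effect of over 50% in size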
# Target sequence (B2RXH2 1-337 limits assumed): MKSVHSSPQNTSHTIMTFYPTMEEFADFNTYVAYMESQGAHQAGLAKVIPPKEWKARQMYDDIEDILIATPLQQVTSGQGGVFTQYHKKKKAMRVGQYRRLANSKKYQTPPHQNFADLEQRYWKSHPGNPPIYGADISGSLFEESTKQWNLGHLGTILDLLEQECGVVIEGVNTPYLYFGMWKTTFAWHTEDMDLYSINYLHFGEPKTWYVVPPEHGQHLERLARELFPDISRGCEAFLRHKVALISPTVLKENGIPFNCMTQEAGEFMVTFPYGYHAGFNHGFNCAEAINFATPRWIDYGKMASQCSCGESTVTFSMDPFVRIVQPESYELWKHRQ
# Sfp inh = Sfp phosphopantetheinyl transferase inhibition; AID 1490; Biochemical Sfp PPTase activity, qHTS; Potency, µM, inactives show largest response in the series, negative = inhibition, actives largely listed as inhibitors; hit rate 3.5% among 310,000;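 also: the enzyme is Sfp with the accession as filed and its product quenches rhodamine fluorescence; potency is read from the fitted curve at half-maximal effect; 0% = enzyme reaction without inhibitor and -100% = no enzyme wells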
#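 Sfp 15 nM + cpd, 15 min RT; start w/ rhodamine-CoA 5 uM, BHQ-2-YbbR 12.5 uM (final); 50 mM Hepes pH 7.6, 10 mM MgCl2, 0.01% NP-40, 0.01% BSA; read 525/598 nm at 0 and 30 min.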
# Tau FP inhib = inhibitors of human tau fibril formation; K18 P301L tau heparin fibrillization, Alexa594 FP, 6 h; P10636; AID 1468; hit rate 0.39% among 280,000; Potency, µM (top dose mostly 57.7 µM), without a hit: top-dose activity, negative = inhibition, usual class: inhibitors; also: potency is read from the fitted curve at half-maximal effect; % is scaled to controls: 0 for no effect and ±100 for the full control effect; nearly all actives have a fitted effect of over 55% in size
#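 Human tau K18 […] P301L fragment, 15 uM unlabeled plus 0.24 uM Alexa 594-labeled tau (final), with compound and 20 uM heparin in 100 mM sodium acetate pH 7; 6 hr at 37 C, then Alexa 594 FP read.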
# Tau TEM fibril = Inhibits human tau fibrillization. shares compounds with Tau fibril ThT. recombinant tau K18 P301L fibrillization, TEM grading; active compounds read high. fibril grade (0 = clumped fibrils, 4 = only tiny pieces) (concentration not given with the values). hit rate 70% among 45;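 active = compounds whose electron micrographs showed tau fibrils broken into shorter filaments or fragments, graded high on fibril breakup; inconclusive = micrographs gave an unclear fibril picture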
# tau sediment = tau fibrillization inhibition by sedimentation | recombinant tau K18 P301L (four-repeat tau fragment), sedimentation SDS-PAGE densitometry | AID 1720 | inhibition, % at 100 µM | shares compounds with Tau fibril ThT | hit rate 50% among 110; in the data active = inhibition above about 40%; inconclusive = no clear call, values can overlap the other calls; inactive = below about 18%
# Sfp inh conf = Sfp phosphopantetheinyl transferase inhibition, confirmation; shares compounds with Sfp inh; Sfp PPTase enzymatic assay, qHTS titration; Potency, µM (highest dose often 114 µM), inactives show top-dose activity change, negative = inhibition, hits mostly inhibitors; hit rate 79% among 380; AID 2701;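 also: potency is read from the fitted curve at half-maximal effect; plate controls were uninhibited Sfp reaction for no effect and no enzyme control for full effect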
# Target sequence (Q9F4F7 whole entry, looked up): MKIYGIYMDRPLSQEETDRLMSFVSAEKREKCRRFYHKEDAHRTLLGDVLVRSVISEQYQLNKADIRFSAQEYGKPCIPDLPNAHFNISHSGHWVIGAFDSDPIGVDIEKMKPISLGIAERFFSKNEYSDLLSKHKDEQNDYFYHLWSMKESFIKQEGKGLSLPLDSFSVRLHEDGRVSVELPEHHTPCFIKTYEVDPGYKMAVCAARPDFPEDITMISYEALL
# Sfp gel assay = Inhibits Bacillus subtilis Sfp phosphopantetheinyl transferase | shares compounds with Sfp inh | purified Sfp, gel-based phosphopantetheinylation read-out | Potency, µM, actives largely listed as inhibitors | hit rate 20% among 210;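 active = potency below 100 µM; inconclusive = dose-dependent response but potency above 100 µM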;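 also: band intensities scaled against SCH202676 control wells before curve fitting; potency is an IC50 for inhibitors of Sfp transfer activity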
# * hit, by the source's call; i = inactive; u = inconclusive; x = no result shown; ! = not active in a repeat; [ ] = remark or other dose. Unless noted, calls follow the shape of the dose curve; as a rule, active = well fitted curve in the direction sought with a large enough effect; inconclusive = small, poorly fitted or top-dose-only effect, or another doubt; inactive = no such curve, though single readings can be large; an effect the other way counts as inactive or inconclusive.
SMILES,Coupling enz,Tau fluor counter,Tau fibril ThT,JMJD2E inh,Sfp inh,Tau FP inhib,tau sediment,others
CC(=O)c1cccc(NC(=O)c2noc3c2CSc2ccccc2-3)c1,x,0%,-13%,x,x,-1%,x,
CCC1CC2(C)NC(=O)c3c(sc4c3CC(C)(C)OC4)N2C1=O (stereo unspecified),1,-3%,-16%,u,16µM*,-2%,x,Sfp inh conf=19µM*
CC1CCN(c2ccccc2NC(=S)NC(=O)c2ccc(-c3cccc([N+](=O)[O-])c3)o2)CC1,1,-17%,-14%,2%,-6%,3%,x,
O=S(=O)(c1ccc(N=C2NN=C(c3cc(F)ccc3F)CS2)cc1)N1CCOCC1,3,u,6.3µM*,-7%,-20%,u,44*,Tau TEM fibril=3*
CCOc1ccccc1CNCc1c(C(=O)O)c(C)n(Cc2ccc(Cl)cc2)c1C,x,-1%,2%,x,x,0%,x,
Cc1ccc(C)c(N(C)S(=O)(=O)c2ccc3[nH]cc(C(=O)NCCN4CCOCC4)c(=O)c3c2)c1,1,-19%,2%,-9%,1%,-8%,x,
Nc1cc(-c2ccncc2)c[nH]c1=O,-73*,u,1.4µM*,1.1µM*,6.3µM*!,2µM*,61*,Tau TEM fibril=3*;Sfp inh conf=13µM*;Sfp gel assay=u
Cc1ccc(CNC(=O)CCc2c(C)nc3c4c(C)cc(C)nc4nn3c2C)cc1,x,2%,u,x,x,9%,x,
CCN1C(=O)/C(=C\c2ccncc2)SC1=S,0,-2%,-19%,-5%,-5%,-1%,x,
CC(C)CN(C[C@@H](OP(=O)(O)O)[C@H](Cc1ccccc1)NC(=O)O[C@@H]1CCOC1)S(=O)(=O)c1ccc(N)cc1,x,x,x,x,-8%,x,x,
O=c1c(N2CCc3ccccc3C2)csc2ccc(F)cc12,x,-22%,u,x,x,3%,x,
OC(CN1CCNCC1)Cn1c2ccc(Br)cc2c2cc(Br)ccc21 (stereo unspecified),1,u,10%,-10%,35µM*,u,x,Sfp inh conf=-9%;Sfp gel assay=i
COCCn1c(=O)c(-c2ccc(Cl)cc2)nc2cnc(N3CCOCC3)nc21,2,x,x,x,15%,x,x,
CCOC(=O)c1ccc(S(=O)(=O)Nc2nc3cc(S(=O)(=O)NC4=NCCCCC4)ccc3s2)cc1,15,u,11µM*,-23%,28µM*,16µM*,68*,Tau TEM fibril=2*
Cc1coc2c1c(C)cc1oc(=O)c(CC(=O)NCc3ccc(Cl)cc3)c(C)c12,x,-15%,-16%,x,x,-4%,x,
CCc1cccc(NC(=O)C(Cc2ccccc2)n2cccc2)c1 (stereo unspecified),x,u,-6%,x,x,-18%,x,
C[C@@H](c1ccccc1)N1C(=O)[C@H]2[C@H]3[C@H](O)[C@H](O)C/C(=N/OCc4ccccc4)[C@@H]3CC[C@@H]2C1=O,5,-10%[11.6 µM],-8%[11.5 µM],x,2%,-9%[11.6 µM],x,
Cc1ccc(-c2nc(N)sc2CC(=O)OCC(=O)N2C(C)CCCC2C)cc1 (stereo unspecified),2,4%,6%,4%,18µM*,5%,x,Sfp inh conf=37µM*;Sfp gel assay=i
CCOC(=O)c1nn(-c2ccccc2)c(=O)c2c(N)scc12,-45*,u,8.9µM*,u,13µM*,u,73*,Tau TEM fibril=2*;Sfp inh conf=19µM*
COc1cc(S(=O)(=O)Nc2ccccc2)ccc1N=Cc1c(C)[nH]n(-c2ccc(C)cc2)c1=O,0,u,u,2%,5%,0%,x,
NC(=O)c1nn(-c2ccccc2)c(=O)cc1O,-3,-10%,-13%,-5%,9%,-4%,x,
COc1cccc(CNc2cccc3cccnc23)c1O,-57*,u,28µM*,-2%,4.5µM*,u,u,Tau TEM fibril=2*;Sfp inh conf=21µM*;Sfp gel assay=i
O=C(CN1C(=O)CC(c2ccco2)Sc2ccccc21)NCC1CCCO1 (stereo unspecified),-8,-14%,u,-18%,11µM*,u,x,Sfp inh conf=7.4µM*
Cc1cc2c(N)cccc2nn1,-37*,u,3.2µM*,u,2µM*,u,64*,Tau TEM fibril=3*
COC(=O)c1c(NC(=O)C(C)(C)C)sc2c1C(C(=O)OC)CC2 (stereo unspecified),x,-3%,-5%,0%,-12%,2%,17,
SMILES,Coupling enz,Tau fluor counter,Tau fibril ThT,JMJD2E inh,Sfp inh,Tau FP inhib,tau sediment,others
Cn1[nH]c(CSc2ccc(Cl)cc2)cc1=O,7,u,u,u,8%,u,16,
COc1ccccc1NS(=O)(=O)c1cc(NC(=O)c2sccc2C)ccc1N1CCOCC1,1,-30%,-1%,-22%,2%,-5%,x,
COC(=O)c1c(NC(=O)CCCOc2ccc(C)cc2)sc2c1C(C(=O)OC)CC2 (stereo unspecified),x,u,7.9µM*,x,x,u,56*,Tau TEM fibril=2*
Nc1scc2c(C(=O)N3CCOCC3)nn(-c3ccccc3)c(=O)c12,x,x,x,x,x,x,89*,
NC(=O)c1nn(-c2ccccc2)c(=O)c2c(N)scc12,x,x,x,x,x,x,89*,
CCOC(=O)c1ccc(NC(=S)N2CCN(CCN=CC3=C(O)CC(C)(C)CC3=O)CC2)cc1,-2,-5%,u,-10%,11µM*,-24%,x,Sfp inh conf=18%;Sfp gel assay=u
NC[C@H](O)c1ccc(O)c(O)c1,-40*,u,4µM*!,10µM*,u,6.3µM*!,75*,Tau TEM fibril=3*
Cc1nc2scc(C)n2c(=O)c1S(=O)(=O)Nc1cccc(C(F)(F)F)c1,x,-14%,0%,x,x,-6%,x,
COc1cc(OC)c(Nc2ncnc3onc(-c4cccc(Cl)c4)c23)cc1Cl,x,-8%,5%,x,x,-10%,x,
COc1ccc(N2CC(NC(=O)c3cccs3)CC2=O)cc1OC (stereo unspecified),x,-1%,-6%,x,x,-3%,x,
Cc1nccc(-c2cccc(NC(=O)Nc3ccc(Cl)cc3)c2)n1,0,u,-5%,0%,6%,u,x,
CCCCc1nc2c(c3c1C[C@H](C)OC3)CN(C(=O)N[C@@H](C)c1ccccc1)CC2,1,-4%[11.6 µM],4%[11.5 µM],7%[11.4 µM],-12%,1%[11.6 µM],x,
O=C(O)CSc1cc(NS(=O)(=O)c2cccc([N+](=O)[O-])c2)c2ccccc2c1O,-40*,u,1.8µM*,u,2.8µM*,4µM*,79*,Tau TEM fibril=4*
O=C(/C=C/c1ccccc1Cl)c1ccc(O)cc1,-1,-18%,u,7%,-8%,-4%,x,
COc1ccc(CNC(=O)c2sc3nc4c(c(C(F)(F)F)c3c2N)CCC4)cc1OC,0,-11%,-6%,4%,-15%,9%,x,
Cc1cc(=O)n(Cc2c(F)cccc2Cl)c2c1c(C)nn2-c1cccc(F)c1,x,-2%,u,x,x,-9%,x,
